The source of these data is PubChem BioAssay (NCI).

Common to all, as to test: NCI-60 one-dose screen, 48 h (100 = growth as untreated, 0 = no growth, -100 = all killed)
Holding throughout (settings): 10 µM unless noted

In assay [1] the test system is NCI-H23 lung.
Assay [2] relates to NCI-H226 lung.
In assay [3] the test system is NCI-H322M lung.
The test system of assay [4] is HOP-62 NSCLC.
For assay [5], the system named is NCI-H460 lung.
The test system of assay [6] is HOP-92 NSCLC.
The subject of assay [7] is NCI-H522 lung.
Assay [8] deals with A549/ATCC NSCLC.
The test system of assay [9] is 786-0 renal.
Assay [10] has as its system COLO 205 colon.

This is part of a sample that, as a whole, favours compounds with a hit. Of some 83,000 tested, about 20% had one in any assay.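 The endpoint reported here, percent growth, reads 100 for growth as untreated, 0 for no net growth and -100 for all cells dead.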 Unmarked numbers belong to inactive results. The source made the active and inactive calls. How the source made its calls: active means growth percent below 10; inactive means the rest.

As to `CCN1CCN(c2cc(C)nc(N(CCNc3ccnc4cc(Cl)ccc34)Cc3ccc4c(c3)OCO4)n2)CC1`, the growth was 13.6% in assay [1]; 47.7% in assay [2]; 28.3% in [3]; -14.3% (active) in assay [4]; 8.38% (active) in [5]; 44.6% in assay [6]. In addition, the growth in assay [7] is -81.7% (active); in assay [8], 2.91% (active); in assay [9], -76.8% (active); in [10], -89.5% (active).
On to `CN1CCN(CCOc2ccc(-c3cnc4c(-c5ccc(F)cc5)cnn4c3)cc2)CC1`, for which the growth in assay [1] is 67%; in [2], 104%; in assay [3], 75%; in assay [4], 72.6%; in [5] it was -1.23% (active); in [6], 54.9%. Also, the growth in assay [7] is 64.1%; in [8] it was 27.3%; in [9], 60.3%; in [10], -51.7% (active).
On to `Cc1ccc(S(=O)(=O)OCCCOS(=O)(=O)c2ccc(C)cc2)cc1`, for which the growth in assay [1] is 105%; in [2], 107%; in [3] it was 92.3%; in [4], 113%; in [5] it was 96.5%; in assay [6], 77.4%. In addition, the growth in assay [7] is 89%; in assay [8], 93.4%; in [9], 90.8%; in [10], 110%.
Turning to `C#Cc1cccc(Nc2nc(C)nc3cc(NC(=O)CCl)ccc23)c1`, the growth in assay [1] is -55.6% (active); in assay [2] it was -28.1% (active); in assay [3], -31.3% (active); in assay [4], -84.2% (active); in [5], -64.1% (active); in assay [6], -82% (active). Moreover, the growth in [7] was -77.5% (active); in assay [8] it was 5.92% (active); in assay [9], -72.5% (active); in assay [10], -78.6% (active).
On to `CNC(=O)c1cc(Oc2ccc3c(c2)sc2nc(-c4ccc(OC)cc4)cn23)ccn1`, for which the growth in assay [1] is 41.2%; in [2], 61.6%; in assay [3], 56.7%; in [4], 19.4%; in assay [5], 6.83% (active); in assay [6] it was 35%. In addition, the growth in assay [7] was 38.1%; in assay [8], 15.9%; in assay [9], 29.3%; in assay [10], 0.159% (active).
With `CCOC(=O)C(=CNc1cnc(Nc2ccc(N3CCOCC3)cc2)nc1Oc1ccc(OC)cc1)C(=O)OCC`, the growth in [1] is 68.4%; in assay [2], 70.3%; in assay [3], 39.7%; in assay [4] it was 23.5%; in assay [5], 2.03% (active); in assay [6], 30.3%. The growth in [7] is 76.3%; in [8] it was 22.2%; in assay [9], 30.8%; in [10] it was 65.9%.
As for `CCOC(=O)c1c(C)nc2ccccc2c1/C=C/c1cccs1`, the growth in [1] is 57.6%; in assay [2] it was 72.4%; in assay [3] it was 89.1%; in assay [4], 84.7%; in assay [5], 85.2%; in assay [6], 68.6%. In addition, the growth in [7] was 57%; in [8] it was 64.9%; in [9], 89.7%; in assay [10], 84.5%.
Take `Cn1c2c(c3ccc(Cl)c(Cl)c31)C(C#N)C(C)(C)NC2=O` (stereo not given): the growth was 97.6% in [1]; 59.4% in assay [2]; 91.4% in assay [3]; 90.7% in assay [4]; 91% in assay [5]; 72.8% in [6]. Further, the growth in [7] is 55.8%; in assay [8], 89.5%; in [9] it was 69.3%; in [10], 92.2%.
Regarding `Cc1ccc(-c2csc(NC(=O)c3ccccc3CN3C(=O)c4ccccc4C3=O)n2)cc1`, the growth was 93.3% in assay [1]; 92% in assay [2]; 95.1% in [3]; 99.1% in [4]; 109% in assay [5]; 89.6% in [6]. In addition, the growth in assay [7] was 82.1%; in assay [8], 86.4%; in [9] it was 95.8%; in assay [10] it was 103%.
With `O=C(O)/C=C/C(=O)Nc1cccc(Cn2nnc3cc(Cl)c(Cl)cc32)c1`, the growth in assay [1] is 97.3%; in assay [2] it was 89.8%; in assay [3], 101%; in assay [4], 98.4%; in assay [5], 105%; in [6], 97.5%. The growth in assay [7] was 96.2%; in [8] it was 102%; in [9], 99.7%; in assay [10], 112%.
Take `CN1CCN(CC(=O)Nc2ccc3ncnc(Nc4ccc(Oc5cccc(C(F)(F)F)c5)c(Cl)c4)c3c2)CC1`: the growth in [1] is 53.1%; in [2], 81.5%; in assay [3], 26.5%; in assay [4], 54.1%; in [5], -69.4% (active); in [6], 39.7%. Further, the growth is 18% in assay [7], 10.2% in [8], -75.8% (active) in assay [9] and -39.5% (active) in assay [10].
For the compound `C=C(C)[C@@H]1CC[C@]2(C(N)=O)CC[C@]3(C)[C@H](CC[C@@H]4[C@@]5(C)CC[C@H](OCCC#N)C(C)(C)[C@@H]5CC[C@]43C)[C@@H]12`, the growth in assay [1] is 91.3%; in [2], 84.1%; in assay [3] it was 73.3%; in [4], 95%; in assay [5] it was 79%; in [6] it was 78.1%. Besides, the growth in assay [7] was 77.5%; in [8], 74.6%; in assay [9], 94.8%; in assay [10], 86.1%.
Take `Cc1ccc2nc(-c3ccc(C(=O)NNC(=S)Nc4ccccc4)cc3)[nH]c2c1`: the growth in assay [1] is 91.5%; in assay [2] it was 92.7%; in assay [3], 99.7%; in assay [4], 95.3%; in assay [5] it was 94.4%; in assay [6], 99.8%. In addition, the growth in [7] was 95%; in [8], 101%; in assay [9], 94.8%; in assay [10], 119%.
For `N#C/C(=C\c1ccc([N+](=O)[O-])cc1)n1nnc2cc(F)c(F)cc21`, the growth in assay [1] was 34.6%; in assay [2] it was -1.27% (active); in [3] it was 72.5%; in assay [4], 63.9%; in assay [5], 11.7%; in assay [6], 9.03% (active). In addition, the growth was 36.9% in assay [7], 64.5% in assay [8], -58.4% (active) in assay [9] and 19.9% in assay [10].
